In the supplement of paper PMC10981050:
Where a name gives a salt, the structure may show the parent alone.

These molecules were tested on K562 (assay: cell viability relative to vehicle control; higher = less cytotoxic). Settings: 10 µM; SRSF2 genotype: SRSF2 wt/wt.
How it was run: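 Four leukaemia lines, as CRISPR-edited mutant clones and isogenic wild-type clones, were tested against Selleck bioactive, kinase and epigenetic probe libraries after removal of identity-inconsistent compounds. Cells were exposed to a single 10 µM dose for 48 h, and CellTiter-Glo luminescence was then read. Viability was calculated relative to the on-plate vehicle control.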
Molecule `CCCSc1nc(N[C@@H]2C[C@H]2c2ccc(F)c(F)c2)c2nnn([C@@H]3C[C@H](OCCO)[C@@H](O)[C@H]3O)c2n1` [Ticagrelor] has a cell viability of 70.3%.
`O=[N+]([O-])c1cn2c(n1)OC[C@@H](OCc1ccc(OC(F)(F)F)cc1)C2` was tested, and the cell viability was 91.8%.
Molecule `Cn1cncc1[C@@](N)(c1ccc(Cl)cc1)c1ccc2c(c1)c(-c1cccc(Cl)c1)cc(=O)n2C` [Tipifarnib (Zarnestra)] has a cell viability of 34.7%.
`CCN1CCN(C(=O)N[C@@H](C(=O)N[C@@H]2C(=O)N3C(C(=O)O)=C(CSc4nnnn4C)CS[C@H]23)c2ccc(O)cc2)C(=O)C1=O` [Cefoperazone (Cefobid)] was tested, and the cell viability was 91.7%.
`C[C@]1(O)C[C@@H](c2nc(-c3ccc4ccc(-c5ccccc5)nc4c3)c3c(N)nccn32)C1` [OSI-906 (Linsitinib)] gave a cell viability of 80.6%.
In the case of `O=c1c(O)c(-c2ccc(O)c(O)c2)oc2cc(O)ccc12` [Fisetin (Fustel)], the cell viability is reported as 105%.
`CC1(C)[C@@H](O)CC[C@]2(C)[C@H]3C(=O)C=C4[C@@H]5C[C@@](C)(C(=O)O)CC[C@]5(C)CC[C@@]4(C)[C@]3(C)CC[C@@H]12` [Enoxolone (Glycyrrhetin)] was tested, and the cell viability was 102%.
`OCCN1C[C@H](O)[C@@H](O)[C@H](O)[C@H]1CO` [Miglitol (Glyset)] showed a cell viability of 101%.
With `CC(OC(=O)OC1CCCCC1)OC(=O)C1=C(CSc2nnnn2CCN(C)C)CS[C@@H]2[C@H](NC(=O)Cc3csc(N)n3)C(=O)N12` (stereo not given in full) [Cefotiam Hexetil Hydrochloride] the cell viability was 93.7%.
Molecule `COc1ccc(-c2nc(-c3cc(C(F)(F)F)cc(C(F)(F)F)c3)n(Cc3ccc(C(N)=O)cc3)c2-c2ccc(OC)cc2)cc1` [Apoptozole] has a cell viability of 80.8%.
